# In PubChem BioAssay (NCI):
# The panel holds about 83,000 compounds, 20% with a hit somewhere; the sample as a whole holds those more often.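 The test compound was applied at a single concentration to cells in 96-well plates for 48 hours, and percent growth was recorded.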 Unmarked numbers belong to inactive results. Active and inactive are the calls of the source. Rule for the calls: active = growth percent below 10; inactive = the rest.
# What was measured:
# Assay in all cases: NCI-60 one-dose screen, 48 h (100 = growth as untreated, 0 = no growth, -100 = all killed)
# Conditions in all cases: 10 µM unless noted
# SR leukemia = test system: SR leukemia
# RPMI-8226 leukemia = test system: RPMI-8226 leukemia
# OVCAR-8 ovarian = test system: OVCAR-8 ovarian
# OVCAR-5 ovarian = test system: OVCAR-5 ovarian
# OVCAR-4 ovarian = test system: OVCAR-4 ovarian
# SK-OV-3 ovarian = test system: SK-OV-3 ovarian
# IGROV1 ovarian = test system: IGROV1 ovarian
# OVCAR-3 ovarian = test system: OVCAR-3 ovarian
# HS 578T breast = test system: HS 578T breast
# NCI/ADR-RES ovarian = test system: NCI/ADR-RES ovarian
Compound,growth (SR leukemia),growth (RPMI-8226 leukemia),growth (OVCAR-8 ovarian),growth (OVCAR-5 ovarian),growth (OVCAR-4 ovarian),growth (SK-OV-3 ovarian),growth (IGROV1 ovarian),growth (OVCAR-3 ovarian),growth (HS 578T breast),growth (NCI/ADR-RES ovarian)
C=C1C(=O)O[C@H]2[C@H]1CC/C(COC(=O)/C=C\C(=O)NCc1ccc(Cn3c(=O)sn(CCCCl)c3=O)cc1)=C\CC[C@@]1(C)O[C@@H]21,66.5%,44.9%,79.9%,82.2%,74.9%,97.4%,58.6%,37.4%,88.8%,93.7%
Cc1ccc2c(c1)=C/C(=C\c1cc(-c3ccccc3)[nH]c1O)C(=O)N=2,14.1%,33.8%,50.6%,78.9%,59.7%,65.7%,40.7%,16.1%,41.9%,43.7%
Clc1ccc(Nc2nnc(CNc3ccccc3)c3ccccc23)cc1,-9.19% (active),3.35% (active),18.3%,41.4%,19.3%,22%,19.1%,-1.64% (active),26.6%,18.8%
Cc1ccc(NC(=O)c2cc3ccccc3cc2O)c(C)c1,76.8%,29.4%,109%,96.9%,74.4%,99.4%,80.4%,66.4%,98.9%,82.8%
O=C(/C=C/C12c3ccccc3C(c3ccccc31)C1C(=O)NC(=O)C12)c1ccc(Cl)cc1Cl (stereo not given),2.74% (active),-22.3% (active),11.1%,37.6%,42.9%,49.9%,23.4%,-29.3% (active),30.5%,5.85% (active)
O=c1ccc2ccc(OCCN3CCCCC3)cc2o1,-35.7% (active),-23.8% (active),95.2%,102%,113%,82.7%,110%,113%,96.5%,99.9%
CSc1ccc(N2C(=N)C(=S)N(c3ccc(C)cc3)C2=O)cc1,80.3%,89%,96.1%,89%,96.4%,81.1%,103%,105%,96%,106%
C#COc1cccc(Nc2ncnc3cc(NC(=O)[C@H](C)Cl)ccc23)c1,92.6% [6.25 µM],100% [6.25 µM],9.3% [6.25 µM] (active),25% [6.25 µM],56.6% [6.25 µM],3.8% [6.25 µM] (active),9.75% [6.25 µM] (active),7.9% [6.25 µM] (active),24.8% [6.25 µM],14.8% [6.25 µM]
COc1ccc(N=C2NN=C(c3c[nH]c4ccccc34)CS2)cc1OC,93.6%,17%,71.7%,74.6%,69.2%,67.7%,-32.4% (active),-9.06% (active),52.8%,17.7%
COC1C(O)CC(OC2CC(OC3CC(O[C@@H]4C(=O)c5c(cc6cc(OC7CC(OC8CC(O)C(O)C(C)O8)C(O)C(C)O7)c(C)c(O)c6c5O)CC4[C@H](OC)[C@@H](O)C(C)=O)OC(C)C3O)OC(C)C2O)OC1C (stereo not given in full),4.82% (active),7.39% (active),8.72% (active),12%,16.9%,22.2%,17.4%,5.36% (active),21.7%,68.8%
C[C@H]1[C@H](C)CC[C@]2(C(=O)NCCNCCN)CC[C@]3(C)C(=CC[C@@H]4[C@@]5(C)CCC(=O)C(C)(C)[C@@H]5CC[C@]43C)[C@H]12,-38.7% (active),-16.3% (active),33.6%,94.1%,77.4%,87.4%,52.7%,9.12% (active),72.5%,88.2%
CS(=O)(=O)Nc1cc(-c2ccc3ncnc(Nc4ccc(OCc5ccccn5)c(Cl)c4)c3c2)cnc1Cl,-5.01% (active),-50.3% (active),14.4%,12.5%,20.9%,-27.1% (active),-30.6% (active),-19% (active),-19.7% (active),77.7%
CNC(=O)c1cc(Oc2ccc3c(c2)sc2nc(-c4ccc(Cl)c(C(F)(F)F)c4)cn23)ccn1,41.6%,33.9%,52.5%,100%,65%,78%,86.3%,74.2%,80.3%,60.9%
